Screening results deposited in PubChem BioAssay by National Center for Advancing Translational Sciences (NCATS).
GAA inhib: inhibitors of human lysosomal alpha-glucosidase; P10253; purified human GAA, 4-MU-alpha-glucoside fluorescence; Potency, µM (top dose mostly 76.9 µM), inactives show at the highest dose activity change, negative = inhibition, most hits filed as inhibitors; actives 0.005% (n = 200,000);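 also: potency is read from the fitted curve at half-maximal effect; plate controls were uninhibited enzyme wells for no effect and no-enzyme background for full effect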
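Compounds are titrated up to 77 uM against 4 nM human enzyme. Substrate 4-methylumbelliferyl-alpha-D-pyranoside (400 uM) reacts 20 min at room temperature in pH 5.0 buffer; liberated 4-methylumbelliferone is read at 440 nm.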
GAA spleen mod: inhibitors or activators of human alpha-glucosidase in spleen homogenate; Potency, µM (highest dose often 79.9 µM), for the others: at the top dose activity change, negative = inhibition, hits mostly inhibitors; actives 0.006% (n = 240,000); P10253; human spleen homogenate, 4-MU-alpha-glucoside fluorescence;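 also: potency is read from the fitted curve at half-maximal effect; 0% = enzyme with vehicle and -100% = no enzyme basal signal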
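AC50 values come from Hill-equation fits of concentration-response data, normalized to no-enzyme and full-activity controls. Enzyme source: 1 ug human spleen homogenate; 1 mM fluorogenic 4-MU glucoside, pH 5.0 citrate buffer, 37 C, 40 min.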
GAA glycogen: inhibitors or activators of human alpha-glucosidase glycogen cleavage; P10253; recombinant GAA, glycogen substrate, Amplex Red glucose oxidase fluorescence; Potency, µM (top dose mostly 76.4 µM), for inactives: at the top dose activity change, negative = inhibition, usual class: inhibitors; actives 0.38% (n = 300,000);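 also: potency is read from the fitted curve at half-maximal effect; 0% = full enzyme reaction and -100% = no-enzyme basal signal; the screen sought inhibitors and activators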
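Recombinant human alpha-glucosidase (4 nM final) hydrolysed bovine liver glycogen (30 ug) for 40 min at 37 C in pH 5.0 citrate/phosphate with 0.01% Tween-20. Released glucose detected by glucose oxidase/Amplex Red, Ex 573/Em 610 nm. Compounds up to 77 uM; AC50 from Hill fits.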
GLA spleen mod: alpha-galactosidase A (human) modulation | human spleen homogenate, 4MU-alpha-Gal fluorescence, 40 min | Potency, µM (highest dose often 80 µM), for inactives: top-dose activity change, negative = inhibition, actives largely listed as inhibitors | actives 0.008% (n = 240,000);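 also: potency is read from the fitted curve at half-maximal effect; 0% = enzyme with vehicle and -100% = no enzyme basal signal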
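Inhibition or activation of alpha-galactosidase in human spleen homogenate is scored by 4-MU fluorescence after 40 min at 37C, pH 5.0, with 1 mM substrate. AC50s come from concentration-response fitted to the Hill equation.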
N370S GC: N370S glucocerebrosidase modulation, Gaucher chaperone candidate. N370S GC spleen homogenate, 4MU-glucoside fluorescence. Potency, µM (doses to about 59.4 µM), without a hit: at the highest dose activity change, negative = inhibition, hits mostly inhibitors. actives 0.092% (n = 330,000). AID 2101;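 also: potency is read from the fitted curve at half-maximal effect; 0% = full enzyme activity and -100% = no enzyme basal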
GLA inh pH 4.5: blocks human alpha-galactosidase A at pH 4.5. purified enzyme, 4-MU-alpha-Gal fluorescence, pH 4.5. 230,000 tested, under 10 active. AID 1467. P06280. activity change, negative = inhibition, % at 105 µM;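 also: 0% = full activity with enzyme and -100% = basal without enzyme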
Target sequence (P06280 whole entry, looked up): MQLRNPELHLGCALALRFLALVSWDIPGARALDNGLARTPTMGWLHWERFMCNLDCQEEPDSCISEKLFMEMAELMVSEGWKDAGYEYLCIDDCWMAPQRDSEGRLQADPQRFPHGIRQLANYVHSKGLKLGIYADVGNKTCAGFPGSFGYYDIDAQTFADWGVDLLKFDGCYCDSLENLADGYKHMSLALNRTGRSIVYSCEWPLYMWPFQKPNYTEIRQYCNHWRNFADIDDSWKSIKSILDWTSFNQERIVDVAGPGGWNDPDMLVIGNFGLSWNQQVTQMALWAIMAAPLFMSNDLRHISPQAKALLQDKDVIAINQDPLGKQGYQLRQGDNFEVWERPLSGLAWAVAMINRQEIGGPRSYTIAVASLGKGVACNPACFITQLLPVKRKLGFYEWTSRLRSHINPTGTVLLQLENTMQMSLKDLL
Numbers without * were called inactive; ? = inconclusive; nt = no result given. Rows were chosen to be rich in hits. Some 0.43% of all compounds tested hit in one or more screens of this group. Calls follow the shape of the dose curve; as a rule, active = well fitted curve in the direction sought with a large enough effect; inconclusive = small, poorly fitted or top-dose-only effect, or another doubt; inactive = no such curve, though single readings can be large; an effect the other way counts as inactive or inconclusive.

SMILES | GAA inhib | GAA spleen mod | GAA glycogen | GLA spleen mod | N370S GC | GLA inh pH 4.5
Oc1ccc(/C=N/NP(=S)(c2ccccc2)c2ccccc2)cc1 | -8.7% | -8.3% | -15.5% | 1.1% | ? | -11.0
Cc1cccn2c(NCC3CCCO3)c(C(C)C)nc12 (stereo unspecified) | 0.7% | -5.3% | ? | -11.7% | 4.7% | 1.7
O=S(=O)(Cl)c1ccccc1 | nt | 5.1% | nt | -15.9% | -4.9% | nt
CN1C(=O)C(Cc2cccc3ccccc23)C(=O)N(C)C1=O | -18.0% | -3.5% | ? | 0.7% | 5.0% | 2.7
O=c1cc(-c2ccc(O)c(O)c2)oc2cc(O)cc(O)c12 | nt | -0.7% | 25.1µM* | ? | ? | -8.6
O=C(O)C1Sc2[nH]c(=O)sc2C2c3cc(Cl)ccc3OC(=O)C12 (stereo unspecified) | 5.8% | 5.3% | 15.8µM* | 3.1% | 11.2% | -3.4
CCCCCCCCCCCC[N+](C)(C)CCOc1ccccc1 | nt | 9.1% | nt | 10.4% | 4.47µM* | nt
O=C1C2CCN(CC2)[C@@H]1Cc1ccc2ccccc2c1O | -4.4% | -4.1% | 7.88µM* | 2.7% | -19.3% | 5.1
CN1CC(C(=O)c2ccc(Cl)cc2)C(c2ccc(N(C)C)cc2)C1 (stereo unspecified) | ? | 2.2% | -4.3% | 3.2% | 1.2% | -5.6
COC[C@H]1OC(=O)c2coc3c2[C@@]1(C)C1=C(C3=O)[C@H]2CCC(=O)[C@@]2(C)C[C@H]1OC(C)=O | nt | -3.4% | nt | 2.0% | -11.6% | -2.5
CC1CN(O)C2CCc3c(no[n+]3[O-])C12O (stereo unspecified) | 5.4% | 5.7% | 8.84µM* | 8.3% | 4.1% | 2.7
CC(=O)[O-].CC(=O)[O-].CC(=O)[O-].[Cr+3] | nt | -7.9% | nt | 2.9% | -7.6% | nt
COc1cc(/C=N/NP(=S)(c2ccccc2)c2ccccc2)ccc1O | -4.6% | -2.8% | 24.9µM* | -7.3% | ? | 1.4
OCCCc1ccc(O)c(O)c1 | nt | -1.2% | 35.5µM* | 9.5% | 4.6% | 0.1
O=c1c(O)c(-c2ccc(O)c(O)c2)oc2cc(O)cc(O)c12 | nt | 0.9% | ? | -19.2% | ? | -16.4
CCOc1cc(-c2nc3c(C)cccn3c2NCC2CCCO2)ccc1O (stereo unspecified) | -10.0% | -1.4% | 35.5µM* | 9.3% | 0.2% | 7.2
CCOC(=O)CC(SP(=O)(OC)OC)C(=O)OCC (stereo unspecified) | nt | 3.3% | nt | 9.1% | -0.9% | nt
C[C@@H]1CC[C@@]2(OC1)O[C@H]1[C@@H](O)[C@H]3[C@@H]4CC[C@H]5C[C@@H](O[C@@H]6O[C@H](CO)[C@H](O[C@@H]7O[C@H](CO)[C@@H](O)[C@H](O[C@@H]8OC[C@@H](O)[C@H](O)[C@H]8O)[C@H]7O[C@@H]7O[C@H](CO)[C@@H](O)[C@H](O[C@@H]8O[C@H](CO)[C@@H](O)[C@H](O)[C@H]8O)[C@H]7O)[C@H](O)[C@H]6O)[C@H](O)C[C@]5(C)[C@H]4CC[C@]3(C)[C@H]1[C@@H]2C | nt | 10.1% | nt | 23.2% | 0.2% | nt
Cc1ccc(OP(=O)(Oc2ccc(C)cc2)Oc2ccc(C)cc2)cc1 | nt | -3.3% | nt | -9.2% | 16.7% | nt
CN1CCC(=O)N(CCN=[N+]=[N-])CC1 | nt | nt | 50.1µM* | nt | 2.4% | nt
C/C1=C/C(=O)O[C@@H]2C[C@@H](CC[C@H](C)/C=C\CC1)O[C@@](O)(C1CSC(=O)N1)C2 (stereo partly specified) | nt | -4.6% | nt | -7.3% | -2.1% | nt
CN1CC(C(=O)c2ccc(Cl)cc2)C(c2ccc(Cl)cc2Cl)C1 (stereo unspecified) | nt | nt | 1.1% | nt | 17.8µM* | nt
O=C(N/N=C1/CN2CCC1CC2)c1cc2ccccc2cc1O | -0.6% | -0.6% | 35.5µM* | -11.8% | -21.5% | 5.5
NC1CCCC[C@H]1N (stereo partly specified) | nt | -1.3% | nt | 9.1% | 1.7% | nt
C/C=C/C/C=C/CCC(=O)[C@H]1O[C@H]1C(N)=O | nt | -5.5% | nt | -1.8% | ? | nt
SMILES | GAA inhib | GAA spleen mod | GAA glycogen | GLA spleen mod | N370S GC | GLA inh pH 4.5
CN1CCN(c2ccc3nccnc3c2)CC1 | 1.5% | ? | 7.2% | 35.5µM* | -4.1% | 7.8
CCSC(=O)Cl | nt | -3.7% | nt | 5.5% | -8.1% | nt
O=C(NC1(C(F)(F)F)Oc2ccccc2O1)N1CCC2(CC1)OCCO2 | -5.4% | -0.6% | 5.62µM* | 5.0% | 0.3% | -4.7
CN(C)c1ccc(N)cc1 | nt | -2.9% | nt | -6.6% | -9.7% | nt
OC[C@@H]1[C@@H](O)[C@H](O)[C@H]2[C@@H](O)CCN21 | nt | 28.2µM* | nt | 1.1% | -6.2% | nt
ClC1=C(Cl)C(Cl)(C2(Cl)C(Cl)=C(Cl)C(Cl)=C2Cl)C(Cl)=C1Cl | nt | -5.3% | nt | -9.7% | -6.7% | nt
O=C(NC1(C(F)(F)F)Oc2ccc(Cl)cc2O1)N1CCC2(CC1)OCCO2 (stereo unspecified) | 1.6% | -1.8% | 8.91µM* | -1.2% | nt | 0.4
Cc1cc2c(C(C)C)c(O)c(O)c(C=O)c2c(O)c1-c1c(C)cc2c(C(C)C)c(O)c(O)c(C=O)c2c1O | ? | -2.5% | 8.91µM* | 4.3% | 11.3% | -3.9
CN1[C@@H]2CC[C@H]1CC(O[C@@H](c1ccccc1)c1ccc(Cl)cc1)C2 (stereo partly specified) | nt | 0.2% | nt | 13.9% | 7.94µM* | -25.6
